Rows were chosen to be rich in hits. Some 3% of all compounds tested hit in one or more screens of this group.
SENP8 block-1: blocks the human protease SENP8; Q96LD8; purified SENP8, Z-RLRGG-aminoluciferin cleavage, luminescence; inhibition, % at 10 µM; hit rate 1.2% among 330,000; in the data active means inhibition above about 50%
SENP7 inh: inhibitors of human SENP7 protease | recombinant SENP7, Z-RLRGG-aminoluciferin luminescence, 40 min | inhibition, % at 5 µM | Q9BQF6 | AID 434973 | hit rate 1.5% among 330,000;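 active means inhibition above about 50% at the single test dose, limit read from the data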;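 further: plate controls were DMSO with enzyme for no effect and no enzyme buffer wells for full effect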
PPC-1+TRAIL kill: kills PPC-1 cancer cells in the presence of TRAIL; PPC-1 cells + TRAIL, ATPLite viability luminescence; hit rate 0.41% among 220,000; cell killing (% activity), % at 4 µM or 5 µM;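 active means cell killing above 50% in the first pass at 4 µM, then a duplicate retest at 5 µM averaging 50% or more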;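 further: plate controls were cells with TRAIL plus DMSO for no effect and medium-only wells lacking cells for full effect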
C8 TRAIL sens: sensitizes caspase-8 expressing cells to TRAIL; AID 624354; hit rate 1% among 360,000; inhibition (viability loss, TRAIL sensitization), % at 10 µM; NB7+C8 cells + TRAIL, ATPlite viability luminescence;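 active means compounds causing at least 50% loss of cell viability in the single-dose screen, relative to plate controls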
SENP6 block: SENP6 protease inhibition; Recombinant SENP6 catalytic domain, aminoluciferin luminescence; Q9GZR1; inhibition, % at 10 µM; hit rate 1.8% among 330,000;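 active means inhibition above about 50% at the single tested dose, limit read from the data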;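 further: plate controls were DMSO wells with enzyme for no effect and DMSO wells lacking enzyme for full effect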
Target sequence (Q9GZR1 628-1112 limits assumed): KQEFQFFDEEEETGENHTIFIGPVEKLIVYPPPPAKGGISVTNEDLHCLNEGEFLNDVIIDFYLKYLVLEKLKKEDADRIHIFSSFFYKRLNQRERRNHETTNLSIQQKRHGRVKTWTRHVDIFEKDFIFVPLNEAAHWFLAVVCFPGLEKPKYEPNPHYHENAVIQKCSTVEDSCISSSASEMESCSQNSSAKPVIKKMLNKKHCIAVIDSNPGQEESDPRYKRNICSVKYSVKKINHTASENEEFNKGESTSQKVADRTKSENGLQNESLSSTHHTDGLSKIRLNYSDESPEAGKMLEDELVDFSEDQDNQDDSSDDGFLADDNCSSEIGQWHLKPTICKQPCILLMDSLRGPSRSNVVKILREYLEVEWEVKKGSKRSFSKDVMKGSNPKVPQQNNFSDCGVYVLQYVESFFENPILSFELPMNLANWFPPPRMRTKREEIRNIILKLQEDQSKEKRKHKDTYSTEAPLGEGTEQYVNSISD
SENP8 block-2: inhibitors of human SENP8 protease. Q96LD8. recombinant SENP8, Nedd8 substrate fluorescence. inhibition, % at 20 µM. hit rate 0.64% among 360,000. AID 602440; in the data active means inhibition mostly above about 40%, no sharp cut-off; inactive means mostly below about 27%
PPC1 cytotox: PPC-1 cell cytotoxicity; shares compounds with PPC-1+TRAIL kill; PPC-1 viability, ATPlite luminescence, overnight; cytotoxicity, % at 5 µM; hit rate 50% among 1,200; AID 1447;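 active means reconfirmed compounds whose average cytotoxicity reaches 50% or more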;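 further: 0% = DMSO-treated cells and 100% = wells holding medium but no cells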
SENP8 confirm: confirmation of human SENP8 protease inhibitors; hit rate 40% among 6,200; inhibition, % at 12.5 µM; shares compounds with SENP7 inh; Recombinant SENP8, Z-RLRGG-aminoluciferin luminescence, 60 min;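 active means mean inhibition across replicates above about 50%, limit read from the data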
SENP6 conf: confirmation of human SENP6 protease inhibitors; hit rate 58% among 6,200; inhibition, % at 12.5 µM; recombinant SENP6, Z-RLRGG-aminoluciferin luminescence; shares compounds with SENP7 inh; AID 488915
SENP7 confirm: confirmation of human SENP7 protease inhibitors. shares compounds with SENP7 inh. recombinant SENP7, Z-RLRGG-aminoluciferin luminescence, 40 min. inhibition, % at 12.5 µM. hit rate 69% among 6,200. AID 488917
Casp3 select: selectivity test for SENP inhibitors: human caspase-3 inhibition; purified caspase-3, Z-DEVD-aminoluciferin luminescence, 60 min; shares compounds with SENP7 inh; inhibition, % at 12.5 µM; AID 488918; hit rate 60% among 6,200;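 active means mean inhibition above about 50%, limit read from the data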;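 further: plate controls were enzyme with DMSO for no effect and wells without caspase-3 for full effect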
Luc interf: luminescence interference (SENP counter-screen); inhibition, % at 12.5 µM; Pre-incubated SENP8/Z-RLRGG-aminoluciferin, luciferase luminescence interference; AID 488919; hit rate 39% among 6,200; shares compounds with SENP7 inh;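 active means mean inhibition above about 50% when retested at one dose, limit read from the data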;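 further: plate controls were DMSO wells with completed reaction for no effect and substrate without enzyme for full effect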
Starred values were filed as active, the others as inactive; · = not tested or not shown.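 How the source made its calls, unless noted: active means mean inhibition above about 50% in the one-dose retest (limit read from the data); inactive means the rest.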

SMILES	SENP8 block-1	SENP7 inh	PPC-1+TRAIL kill	C8 TRAIL sens	SENP6 block	SENP8 block-2	PPC1 cytotox	SENP8 confirm	SENP6 conf	SENP7 confirm	Casp3 select	Luc interf
CC(C)N(C)c1ncnc2c1ncn2[C@H]1CN(CCN2CCOCC2)C[C@@H](CO)O1	·	·	·	-20	·	15	·	·	·	·	·	·
Cn1cc(/C=N/Nc2ccccc2)c2ccccc21	-8	-1	25	-12	-11	-353	·	·	·	·	·	·
N/C(=N\OC(=O)c1ccc(Cl)cc1)c1ccccn1	97*	99*	3	69*	94*	8	7	88*	99*	103*	98*	79*
O=C(O)c1ccccc1Nc1ccccc1	-1	-10	·	7	-10	-2	·	·	·	·	·	·
O=C(COc1ccc(Cl)cc1Cl)Nc1ccc(Cl)cn1	72*	1	59*	65*	84*	-4	59*	44	43	47	59*	31
Nc1cccc(-c2nc3ccc(N)cc3s2)c1	94*	98*	74*	70*	97*	-403	72*	98*	98*	102*	97*	96*
CCOc1ccc(NC(=O)c2ccccc2O)cc1	36	38	68*	58*	64*	5	64*	55*	49	78*	64*	63*
Clc1ccccc1/C=C/c1nc(-c2ccccn2)no1	95*	100*	71*	69*	96*	14	67*	99*	100*	103*	98*	74*
Cc1cc(NC(c2ccc(Cl)cc2)c2ccc3cccnc3c2O)no1 (stereo not given)	-3	2	39	18	-14	12	36	·	·	·	·	·
CC(=O)C1=C(C)NC(SCC(N)=O)=C(C#N)C1c1cccs1 (stereo not given)	0	-2	18	-6	-19	-25	11	·	·	·	·	·
O=C(COC(=O)c1ccc(OC(F)F)cc1)NCCCN1CCCC1=O	3	13	7	-6	-10	14	·	·	·	·	·	·
Cc1nc(-c2ccccc2)sc1C(=O)NN	-5	-5	15	-2	-2	1	14	·	·	·	·	·
O=C(Nc1ccc2c(c1)OCCO2)c1cc2ccccc2o1	61*	78*	57*	79*	81*	0	56*	2	84*	97*	80*	79*
Cc1ccc2nc(-c3sc4nc(C)ccc4c3N)[nH]c2c1	24	7	32	54*	56*	-253	24	50	43	30	12	24
Nc1nc2ccccc2n1C(=O)c1ccc(F)cc1	78*	94*	50*	81*	93*	6	50	60*	83*	97*	92*	38
CCOC(=O)c1ccccc1NC(=O)CSc1ccc(-c2cccnc2)nn1	-4	-11	-1	-1	0	8	-6	·	·	·	·	·
Cc1nc2oc3ccc(F)cc3c(=O)c2cc1C(=O)O	6	20	·	-10	17	-29	·	·	·	·	·	·
CCCn1c(NC(=O)c2ccccc2)nc2ccccc21	-3	-10	10	13	-5	-63	8	·	·	·	·	·
Cc1nc2cc(NC(=O)Nc3cccc([N+](=O)[O-])c3)ccc2n1C	32	66*	·	59*	73*	16	·	34	54*	92*	76*	9
COc1cc(SC)ccc1C(=O)Nc1ccc2c(c1)OCCO2	63*	81*	68*	66*	79*	3	65*	80*	81*	95*	75*	64*
Cc1cc(OC(=O)c2ccc(S(=O)(=O)N3CCOCC3)cc2)c([N+](=O)[O-])c(=O)[nH]1	·	·	-11	-5	·	5	6	·	·	·	·	·
O=C(O)c1cc2ccccc2c2c1C(=O)c1ccccc1-2	·	·	·	-2	·	4	·	·	·	·	·	·
N/C(=N\OC(=O)c1ccc(Cl)c(Cl)c1)c1ccccn1	68*	95*	7	66*	85*	4	18	36	47	65*	82*	59*
CCCCN(C)C(=O)c1cc2cc3ccc(OC)cc3nc2s1	91*	95*	37	68*	91*	-334	36	91*	97*	101*	96*	54*
CCCc1cc(C(=O)Nc2ccc(F)cc2F)no1	38	40	12	-6	63*	13	·	8	39	71*	60*	0
SMILES	SENP8 block-1	SENP7 inh	PPC-1+TRAIL kill	C8 TRAIL sens	SENP6 block	SENP8 block-2	PPC1 cytotox	SENP8 confirm	SENP6 conf	SENP7 confirm	Casp3 select	Luc interf
Cc1ccc(NC(=O)c2ccc(OC(=O)c3ccco3)cc2)cc1	-10	11	30	34	1	2	35	·	·	·	·	·
COc1ccc(C(=O)Nc2ccc(C)cn2)c(OC)c1	90*	94*	88*	91*	90*	10	88*	93*	92*	100*	94*	91*
CC(=Nc1ccc(C)cc1C)c1sc2ccccc2c1O	65*	66*	32	65*	78*	-25	27	71*	80*	91*	60*	17
Cc1ccc(NC(=O)N2CCc3ccccc32)cc1	89*	94*	67*	63*	86*	32	65*	91*	94*	101*	94*	94*
Nc1nc2ncc(CNc3ccc(C(=O)N[C@@H](CCC(=O)O)C(=O)O)cc3)nc2c(=O)[nH]1	-2	-1	·	7	-3	-184	·	·	·	·	·	·
O/N=C/c1ccccc1OCc1ccccc1Cl	-3	2	17	16	-7	16	·	·	·	·	·	·
Cc1ccccc1CNC(=O)c1ccccc1N(C)S(=O)(=O)c1ccccc1	-8	9	·	-10	10	16	·	·	·	·	·	·
CC(=O)Nc1ccc(SCc2csc(C)n2)cc1	-2	3	·	-10	2	4	·	·	·	·	·	·
C=C(C)CSc1nc2ncccc2[nH]1	4	5	0	-8	-13	10	·	·	·	·	·	·
CCC(C)(C)c1nnc(NC(=O)C2CC(=O)N(CCc3ccc(F)cc3)C2)s1 (stereo not given)	1	1	·	-10	-4	8	·	·	·	·	·	·
